Assay results reported in PubChem BioAssay (NCI).
Compounds without any hit were thinned out: in the full panel of roughly 83,000, 20% have a hit.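 Percent growth is the endpoint: 0 to 100 indicates growth inhibition (40 means 60% inhibition), 0 means no net growth, and negative values indicate cell death.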 Values without a mark were called inactive. The source made the active and inactive calls. Rule for the calls: active = growth percent below 10; inactive = the rest.

tested on: RXF 393 renal; experiment: NCI-60 one-dose screen, 48 h (100 = growth as untreated, 0 = no growth, -100 = all killed); conditions: 10 µM unless noted

Q: With `O=c1ccc2nc(C(F)(F)F)nn(-c3ccccc3)c-2c1` as the molecule, how does the growth read?
A: -20.5% (active)

Q: Which growth does the source give for `O=P(O)(O)OCC1OC(n2cnc3c(NCc4ccccc4)ncnc32)C(O)C1O` (stereo unspecified) here?
A: -0.932% (active)

Q: Which growth does the source give for `Cc1cc2nc(-c3c(-c4ccc(F)cc4)nc4sccn34)[nH]c2cc1C` here?
A: 93.2%

Q: For `CCOC(=O)N1CCN(S(=O)(=O)c2oc(-c3ccc(Cl)cc3)nc2C#N)CC1`, which growth is on record?
A: 83.8%

Q: `CCCCCCCCn1ccc2cc(NC(=O)Cn3cc(CN4CCN(CC)CC4)nn3)ccc21` was tested. Which growth did it give?
A: 67.7%

Q: With `CC12CCC(/C(=C/NNc3ccc([N+](=O)[O-])cc3[N+](=O)[O-])C1=O)C2(C)C` (stereo unspecified) as the molecule, how does the growth read?
A: 64.6%

Q: Which growth does the source give for `COc1ccc(/C(C)=C(\c2ccc(OCCN3CCCCCC3)cc2)c2ccc(OC(=O)c3ccccc3)cc2)cc1` here?
A: 16.4%

Q: Which growth does the source give for `O=C(N/N=C/c1ccc([N+](=O)[O-])cc1)c1ccc2nc(-c3ccc(Cl)cc3)[nH]c2c1` here?
A: 31.6%

Q: How did the growth turn out when `COc1cc(/C=C\c2cc(/C=C\c3ccc(O)c(OC)c3)n(C(=O)CNc3ccc(Cl)cc3)n2)ccc1O` was run?
A: 3.29% (active)

Q: How did the growth turn out when `CN(C)c1ccc(-c2cc(-c3ccc(Nc4nc(Nc5ccc(Cl)cc5)nc(Nc5ccc(Cl)cc5)n4)cc3)nc(N)c2C#N)cc1` was run?
A: 37.1%

Q: How did the growth turn out when `Nc1ccc([N+](=O)[O-])cc1N=C/C=C/c1ccccc1` was run?
A: 85.1%

Q: How did the growth turn out when `Cc1nc2sc(C(=O)Nc3cccc(Cl)c3)c(N)c2cc1C(O)c1ccccc1` (stereo unspecified) was run?
A: 27.7%

Q: For `COc1cc(C2=NN(C(C)=O)C(c3ccc(N(C)C)cc3)C2)cc(OC)c1OC` (stereo unspecified), which growth is on record?
A: 103%

Q: For `COc1cc2c(cc1O)[C@@]1(C)[C@H](c3ccccc3Br)OC(=O)N1CC2`, which growth is on record?
A: 99.5%

Q: With `CC1(C)CC[C@]2(C(=O)O)CC[C@]3(C)C(=CC[C@@H]4[C@@]5(C)C[C@@H](Cc6cn([C@@H]7O[C@H](CO)[C@@H](O)[C@H](O)[C@H]7O)nn6)[C@H](O)C(C)(C)[C@@H]5CC[C@]43C)[C@@H]2C1` as the molecule, how does the growth read?
A: 106%

Q: For `COc1cccc(Nc2ccnc3[nH]c4ccc([N+](=O)[O-])cc4c23)c1`, which growth is on record?
A: 33.5%

Q: How did the growth turn out when `N#Cc1c(NC(=O)c2cccs2)[n+]([O-])c2ccc(Cl)cc2[n+]1[O-]` was run?
A: 127%

Q: For `O=C1Nc2ccc(F)cc2/C1=N/c1nnc(Sc2ccccc2)s1`, which growth is on record?
A: 110%

Q: Which growth does the source give for `COc1ccc(/C=C/C(=O)c2ccc(NC(=O)CSc3nnc(-c4cc(-c5ccccc5)nc5ccccc45)n3-c3ccccc3)cc2)cc1` here?
A: 103%

Q: With `CCN1C(=O)N(CC)C2C1NN=C1SCC(=O)N12` (stereo unspecified) as the molecule, how does the growth read?
A: 107%

Q: Which growth does the source give for `CC(=O)N/C(=C1/OC(C(O)C(O)C(O)CO)CN1C)[P+](c1ccccc1)(c1ccccc1)c1ccccc1` (stereo unspecified) here?
A: 97%

Q: Which growth does the source give for `CCOC(=O)Nc1nc2ccc(SCC(C)C)cc2s1` here?
A: -3.43% (active)

Q: With `NNC(=S)N/N=C/c1ccccn1` as the molecule, how does the growth read?
A: 25.2%

Q: `Cc1[nH]c(/C=C/C(=O)c2ccc(C(F)(F)F)c(F)c2)c(C)c1C(=O)NCC(C)C` was tested. Which growth did it give?
A: 93.8%

Q: For `N#Cc1c(N2CCOCC2)nc(=S)[nH]c1-c1ccccc1`, which growth is on record?
A: 70.8%

Q: `Cc1cc(N2CCCCC2)nc(N2CCN(CC(=O)Nc3ccc4c(ccn4Cc4ccccc4)c3)CC2)n1` was tested. Which growth did it give?
A: 36.2%

Q: With `CC(C)c1ccc(C(=O)Nc2sc3cc(O)ccc3c2C#N)cc1` as the molecule, how does the growth read?
A: 45.2%

Q: For `O=C(/C=C/C12c3ccccc3C(c3ccccc31)C1C(=O)NC(=O)C12)c1ccccn1` (stereo unspecified), which growth is on record?
A: -46.3% (active)

Q: How did the growth turn out when `CC(C)CSc1oc(-c2ccccc2)nc1S(=O)(=O)c1ccccc1` was run?
A: 82.6%

Q: `O=C(/C=C/c1ccc(Br)cc1)c1ccc(-n2cc(CN3CCN(c4cc5c(cc4F)c(=O)c(C(=O)O)cn5C4CC4)CC3)nn2)cc1` was tested. Which growth did it give?
A: 88.4%

Q: With `Nc1c(C(=O)Nc2ccncc2)sc2nc3c(cc12)CCCCC3` as the molecule, how does the growth read?
A: 84.2%

Q: How did the growth turn out when `O=C(CCCCCCN1CC(=O)N2[C@@H](C3CCCCC3)c3[nH]c4ccccc4c3C[C@H]2C1=O)NO` was run?
A: 65.2%

Q: How did the growth turn out when `COc1ccc2[nH]cc(-c3nc(-c4cn(C)c5ccncc45)cs3)c2c1` was run?
A: -86.8% (active)

Q: For `O=C(/C=C\c1ccco1)/C=C/c1ccco1`, which growth is on record?
A: 100%

Q: How did the growth turn out when `O=C1NC(=C(Cl)Cl)/C(=N/S(=O)(=O)N2CCCCC2)N1` was run?
A: -39.8% (active)

Q: For `COc1ccc(C2=Nc3c(N)ncnc3NC(c3cccc(Nc4ccnc5cc(C(F)(F)F)ccc45)c3)C2)cc1` (stereo unspecified), which growth is on record?
A: 41%
